Pol eta inh = inhibitors of human DNA polymerase eta | Q9Y253 | recombinant Pol eta, fluorescent DNA replication assay | Potency, µM (top dose mostly 114 µM), most hits filed as inhibitors | 1.2% of 390,000 active | AID 588591
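Pol eta (10 nM) was preincubated with compounds for 15 min at room temperature, after which fluorescent replication substrate (50 nM final) was added to start the reaction. Fluorescence was read kinetically at 0 and 10 min.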
POLK inh = blocks human DNA polymerase kappa activity. Q9UBT6. purified Pol kappa, fluorescent DNA synthesis assay, 10 min. Potency, µM (series often up to 107 µM), hits mostly inhibitors. 0.53% of 400,000 active. AID 588579
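Enzyme at 10 nM met test compounds for 15 min at room temperature. Substrate addition (50 nM final) began the reaction, which was monitored by fluorescence at 0 and 10 min.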
Pol iota inh = DNA polymerase iota (human) inhibition; Q9UNA4; Pol iota fluorescent replication assay, 10 min; 1% of 390,000 active; Potency, µM (top dose mostly 115 µM), usual class: inhibitors
Target sequence (Q9UNA4 whole entry, looked up): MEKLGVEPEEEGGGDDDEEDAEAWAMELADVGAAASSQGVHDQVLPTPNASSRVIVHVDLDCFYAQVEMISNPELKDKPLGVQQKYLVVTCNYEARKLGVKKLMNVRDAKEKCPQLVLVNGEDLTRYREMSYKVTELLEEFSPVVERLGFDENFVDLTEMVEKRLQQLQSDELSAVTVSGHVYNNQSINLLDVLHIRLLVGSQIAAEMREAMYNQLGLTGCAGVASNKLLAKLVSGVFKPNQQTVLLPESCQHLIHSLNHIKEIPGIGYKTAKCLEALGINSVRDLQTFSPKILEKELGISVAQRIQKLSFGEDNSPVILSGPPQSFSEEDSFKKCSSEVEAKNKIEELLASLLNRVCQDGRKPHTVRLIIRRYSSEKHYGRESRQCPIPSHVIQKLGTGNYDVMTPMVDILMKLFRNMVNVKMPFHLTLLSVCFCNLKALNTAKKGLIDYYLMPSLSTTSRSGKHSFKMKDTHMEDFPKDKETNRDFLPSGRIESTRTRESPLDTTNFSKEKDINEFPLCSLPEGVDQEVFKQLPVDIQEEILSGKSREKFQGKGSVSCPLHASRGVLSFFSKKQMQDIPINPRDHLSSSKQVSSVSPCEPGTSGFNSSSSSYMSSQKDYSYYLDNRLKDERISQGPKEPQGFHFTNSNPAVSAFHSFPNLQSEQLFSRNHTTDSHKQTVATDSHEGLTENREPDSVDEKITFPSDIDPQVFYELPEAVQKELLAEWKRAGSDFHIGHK
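Fluorescent replication assay read twice, at 0 min and 10 min after adding 50 nM (final) substrate. Enzyme (10 nM) and compounds were first incubated 15 min at room temperature; enzyme-free buffer wells were negative controls.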
WRN helicase inh = inhibitors of human WRN helicase; WRN helicase unwinding, fluorescent forked duplex, kinetic; AID 651768; 0.46% of 360,000 active; Potency, µM (titrated, usually from 114 µM), actives largely listed as inhibitors; also: nearly all actives have a fitted effect of over 55% in size
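WRN at 20 nM final preincubated with compound 15 min at room temperature; reaction started with 100 nM fluorophore/quencher forked duplex oligonucleotide and 2 mM ATP final. Unwinding followed kinetically by red fluorescence (ex 525, em 598 nm).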
FEN1 inh = inhibitors of human flap endonuclease 1. P39748. Recombinant FEN1 flap cleavage, fluorescence, 15 min. Potency, µM (doses to about 114 µM), hits mostly inhibitors. 0.35% of 390,000 active; also: nearly all actives have a fitted effect of over 65% in size
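Steps: FEN1 (10 nM) dispensed; compound added by pin tool; 15 min at room temperature; substrate added to 50 nM final; reads at 0 min and 15 min; data normalized and fitted (four-parameter Hill).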
Pol beta inh = DNA polymerase beta (human) inhibition | Pol beta primer extension/strand displacement, fluorescence kinetic | Potency, µM (titrated, usually from 114 µM), hits mostly inhibitors | 1.3% of 340,000 active
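Reaction started by 50 nM substrate onto compound-treated Pol beta (10 nM, 15 min preincubation, room temperature); plates read at 0 min and 10 min. Normalized concentration-effect data fitted by four-parameter Hill equation.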
A number is an active result; - = inactive; ? = inconclusive; . = not tested or not shown; [ ] = dose if it differs, or a comment. A selection: hits, their analogues and other compounds. The true share with any hit is near 2.4%. Calls follow the shape of the dose curve; as a rule, active = well fitted curve in the direction sought with a large enough effect; inconclusive = small, poorly fitted or top-dose-only effect, or another doubt; inactive = no such curve, though single readings can be large; an effect the other way counts as inactive or inconclusive.

SMILES | Pol eta inh | POLK inh | Pol iota inh | WRN helicase inh | FEN1 inh | Pol beta inh
N#C/C(=C\c1ccc(-c2ccccc2C(=O)O)o1)c1nc2ccccc2[nH]1 | ? | - | - | 56.2µM | ? | -
CC(C)(C)OC(=O)N1CCC(c2c(C(=O)NCc3ccco3)cnn2-c2ccc(F)cc2)CC1 | - | - | - | . | - | -
CNc1ccc(/C=C2\C=Cc3ccccc32)cc1Cl | . | - | - | . | - | .
COc1cc(NC(=S)NCCC(c2ccccc2)c2ccccc2)cc(OC)c1 | ? | ? | 89µM | 40µM | 79µM | -
O=C(NCCCN1CCN(c2ccccc2F)CC1)c1cc2c(Cl)nc3ccccc3c2s1 | - | - | - | . | - | -
Cc1ccccc1NC(=O)Cc1nc(COC(=O)c2ccc(NC(N)=O)cc2)cs1 | ? | - | - | - | - | .
COc1cc(N(C)C)ccc1C=c1c2ccccc2n2c1cc(-c1ccccc1)[n+]2C | 22µM | ? | ? | 20µM | 7.9µM | .
Cc1ccc2nc(CO)[nH]c2c1 | . | - | - | . | - | .
CCOc1ccc(CCNC(=O)CCCn2c(=O)c3cccn3c3ccccc32)cc1 | - | - | - | . | - | -
O=c1[nH]c(Nc2ccc(F)cc2)cc2ccccc12 | 22.4µM | - | 7.08µM | - | - | -
O=[N+]([O-])c1cc([N+](=O)[O-])c2nonc2c1Nc1ccccc1O | - | - | - | - | - | -
COc1ccccc1CNC(=O)c1ccc(CS(=O)(=O)c2ccc(C)cc2)o1 | 45µM | ? | 71µM | - | - | 89µM
O=C(O)C1CCCC1 | . | 28µM | ? | . | ? | .
Cc1cc2nc(NC3=NCN(CCN4CCOCC4)CN3)nc(C)c2cc1C | . | . | . | . | . | -
Cc1cc(/C=C2\SC(=O)N(CC(=O)Nc3ccccc3F)C2=O)c(C)n1C | - | - | - | - | - | -
CCn1c(SC(C)C(=O)NCc2ccco2)nnc1-c1ccccc1 (configuration not stated) | . | - | ? | . | ? | .
COC(=O)C1=C(C)NC(C)=C(C(=O)OCCCN2CCC(c3ccccc3)(c3ccccc3)CC2)C1c1cccc([N+](=O)[O-])c1 (configuration not stated) | . | -[19.4 µM] | . | . | . | .
Cc1cc(C)c2c(C)ccnc2c1 | . | - | - | . | - | .
COc1cccc(/C=N/Nc2ncnc3c2[nH]c2ccc(C)cc23)c1OC | ? | ? | 13µM | ? | - | ?
COc1ccc(/C=N/NC(=O)c2[nH]c3ccc(Br)cc3c2-c2ccccc2)cc1 | - | - | - | - | - | -
Cc1[nH]n(-c2ccccc2)c(=O)c1C(c1ccc(O)c([N+](=O)[O-])c1)c1c(C)[nH]n(-c2ccccc2)c1=O | 28µM | - | ? | ? | ? | .
Cn1c(NC(=O)c2ccc(F)cc2)nc2ccccc21 | - | - | 89µM | -[11.6 µM] | - | -
CC(=O)c1ccc(NC(=O)CSc2ccc(-c3sc(C)nc3C)nn2)cc1 | - | - | ? | - | - | 20µM
COc1ccc(-c2nc(-c3ccccc3)c(-c3cccs3)[nH]2)cc1OC | - | - | - | - | ? | -
CCCCNC(=O)COC(=O)c1c2c(nc3ccccc13)/C(=C/c1cccs1)CC2 | ? | - | - | - | - | 25.1µM
SMILES | Pol eta inh | POLK inh | Pol iota inh | WRN helicase inh | FEN1 inh | Pol beta inh
CCn1c(=O)c(-[n+]2ccccc2)c(O)c2ccccc21 | - | - | ? | - | 35µM | -
COc1ccc(/C=N/NC(=O)c2ccc(NC(=O)c3cccc([N+](=O)[O-])c3)cc2)c(C(=O)O)c1OC | 79µM | - | ? | -[11.6 µM] | - | 71µM
CCCCCCCCCCCNC(=O)c1ccoc1C | ? | - | - | 50µM | - | -
CNC(=O)[C@H]1O[C@@H](n2cnc3c(N)ncnc32)[C@H](O)[C@H]1O | - | . | - | . | . | -
CC(=O)N=c1sc2nc3ccccc3nc2n1N(C(C)=O)C(C)=O | - | - | ? | -[11.6 µM] | 79µM | -
CC(C)(C)n1ncc2c(=O)n(Cc3c(F)cc(Cl)cc3F)cnc21 | . | - | - | . | - | .
CCOC(=O)c1c(C)sc(-c2c(-c3cccc(Cl)c3)[nH]c3c2c(=O)n(C)c(=O)n3C)c1O | . | - | 79µM | . | - | -
O=C(C[n+]1ccccc1)Nc1c(Cl)cc(Cl)cc1Cl | - | - | - | - | - | 8.9µM
CCOC(=O)CSc1nnc(CNc2cccc(Cl)c2)n1C | - | - | - | - | - | -
CCc1ccc(N2C(=O)CC(N(CC3CCCO3)C(=O)/C=C/C(=O)O)C2=O)cc1 (configuration not stated) | ? | - | - | - | - | 45µM
COc1cc(-c2cc(=O)c3c(C)cc(O)cc3o2)cc(OC)c1OC | ? | - | - | - | - | .
NC(=O)c1ccsc1NC(=O)c1ccc2c(c1)CCCC2 | - | - | - | - | - | -
O=C(COc1ccccc1)NC1C(=O)N2C(C(=O)O)=C(Cl)CSC12 (configuration not stated) | ? | - | ? | - | - | -
Cc1ccc2nc(/C(C#N)=C\c3ccc(N4CCOCC4)o3)[nH]c2c1 | ? | - | ? | 44.7µM | ? | 35.5µM
CCOC(=O)C(=Cc1ccc(N(C)C)cc1)C(=O)c1ccccc1 | . | . | . | - | . | .
Cc1cc(C)c2nc(-c3ccccn3)cc(C(=O)Nc3ccc(S(=O)(=O)Nc4cc(C)on4)cc3)c2c1 | 28.2µM | ? | ? | 56.2µM | ? | 50.1µM
Cc1ccc(S(=O)(=O)/C=C\C#N)cc1 | . | -[19.4 µM] | . | . | . | .
O=C(Cl)CCCCCCCC(=O)Cl | . | - | . | . | . | .
COc1ccc(-c2nc(-c3cccs3)c(-c3cccs3)[nH]2)cc1OC | - | - | - | - | - | 89µM
CN(CC(=O)Nc1ccc(F)c(F)c1F)C(=O)/C=C/c1ccco1 | ? | - | 50.1µM | - | - | .
Cn1nnc2c(N3CCN(Cc4ccccc4)CC3)ncnc21 | . | - | - | . | - | .
Nc1ccccc1S(=O)(=O)Nc1cccc2cccnc12 | . | - | . | . | . | .
COC(=O)c1ccc(OC(=O)c2cccnc2SC)cc1 | - | - | - | - | - | -
Cc1nc2ccccc2c(C)c1CC(=O)N(C)CC(=O)Nc1cccc(F)c1 | - | - | ? | - | - | .
CC(=O)OC[C@H]1O[C@@H](n2ncc(=O)[nH]c2=O)[C@H](OC(C)=O)[C@@H]1OC(C)=O | - | - | - | - | - | -
Cc1cc(=O)c(C(=O)N[C@@H](C(=O)N[C@@H]2C(=O)N3C(C(=O)O)=C(CSc4nnnn4C)CS[C@H]23)c2ccc(O)cc2)c[nH]1 | . | -[19.4 µM] | . | . | . | .
COc1cc(/C=N/Nc2ccc(Cl)c(C(=O)O)c2)ccc1OC(=O)c1ccc(F)cc1 | 79.4µM | - | ? | -[11.6 µM] | ? | -
COc1ccc2ccc3c(c2c1)N=C[C@]1(O3)N(C)c2ccccc2C1(C)C | 71µM | - | ? | 11µM | ? | -
O=C1N(Cc2ccccc2)CC2(Br)COCOC12O (configuration not stated) | - | - | - | 18µM | - | .
CN(C)c1ccc(C=C2C=C(c3ccccc3)OC2=O)cc1 | - | . | . | - | . | .
